The panel holds about 83,000 compounds, 20% with a hit somewhere; the sample as a whole holds those more often.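 Method: cells in 96-well plates; compound added at one concentration; 48 h incubation; percent growth measured; values under 10 scored active.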 A number with no mark means an inactive call.
Test system: HL-60(TB) leukemia
Assay: NCI-60 one-dose screen, 48 h (100 = growth as untreated, 0 = no growth, -100 = all killed)
Settings: 10 µM unless noted

SMILES	growth [%]
CC(C)(C)[Si](C)(C)OC1[C@@H](CNC(N)=O)O[C@@H](n2cnc3c(NC(=O)Nc4ccccc4)ncnc32)[C@H]1O[Si](C)(C)C(C)(C)C (stereo partly drawn)	52
O=C(Nc1cccnc1Nc1ccccc1)c1cn(Cc2cccc(Oc3ccccc3)c2)nn1	18.9
CO/N=C(/C(=O)NC1C(=O)N2C(C(=O)O)=C(COC(N)=O)CSC12)c1ccco1 (stereo not drawn)	109

Reference: PubChem BioAssay (NCI)
